Pf growth 48h = Primary qHTS for delayed death inhibitors of the malarial parasite plastid, 48 hour incubation. P. falciparum luciferase growth in erythrocytes, 48 h. Potency, µM (doses to about 28.7 µM), inactives show top-dose activity change, negative = inhibition, actives largely listed as inhibitors. 310,000 tested, 5.9% active; further: potency means the concentration at half of the fitted maximal effect; on the % scale 0 is the no-effect control and ±100 the full control effect
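Growth was read as firefly luciferase luminescence after a 48 h, 37 C, 5% CO2 exposure of compounds to reporter-bearing P. falciparum cultures (0.1% parasitemia, 2% hematocrit final) in Albumax-supplemented RPMI 1640.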
HCV inh = qHTS Assay for Inhibitors of Hepatitis C Virus (HCV); Potency, µM (series often up to 41.8 µM), without a hit: at the highest dose activity change, negative = inhibition, usual class: inhibitors; 340,000 tested, 3.4% active; AID 651820, 2012; Huh7.5.1 HCVcc-Cre infection, luciferase reporter, 44 h; further: potency means the concentration at half of the fitted maximal effect; on the % scale 0 is the no-effect control and ±100 the full control effect
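1,000 cells/well; 4 h culture; + compound; + HCVcc-Cre (~0.5 moi); 44 h; luciferase substrate, RT 15 min; read 15 sec.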
Shiga toxin inh = A qHTS for Small Molecule Inhibitors of Shiga Toxin; Vero cells, Shiga toxin protein synthesis inhibition reporter; inhibition, % at 38.7 µM; 290,000 tested, 9.2% active; AID 2315, 2010; in the data active means inhibition mostly above about 28%, no sharp cut-off; inactive means mostly below about 43%; further: 0% is about no effect
Cycloheximide cs = Cycloheximide Counterscreen for Small Molecule Inhibitors of Shiga Toxin | cell reporter, cycloheximide protein synthesis inhibition counterscreen | max response, % | 300,000 tested, 12% active | AID 2314, 2010; in the data active means max response mostly above about 13%, no sharp cut-off; inactive means mostly below about 14%; further: read at 38.3 µM for the half of the compounds with a filed dose; 0% is about no effect
AMA1-RON2 inh = qHTS for Inhibitors of AMA1-RON; Towards Development of Antimalarial Drug Lead: Primary Screen. Plasmodium falciparum AMA1 (3D7) - RON2 peptide interaction. AlphaScreen AMA1-biotinylated RON2 peptide binding. Potency, µM (top dose mostly 58.2 µM), for inactives: top-dose activity change, negative = inhibition, usual class: inhibitors. 360,000 tested, 0.2% active. AID 720542, 2013;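 further: potency means the concentration at half of the fitted maximal effect; 0% = vehicle wells and -100% = peptide control; nearly all actives have a fitted effect of over 45% in size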
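AMA1 (3D7) with his tag at 25 nM final met compounds first, then biotinylated RON2 peptide at 25 nM; detection used donor plus acceptor beads, 10 µg/mL apiece, read by AlphaScreen after 30 min at room temperature.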
Pf growth 96h = Primary qHTS for delayed death inhibitors of the malarial parasite plastid, 96 hour incubation | P. falciparum luciferase reporter growth, 96 h | Potency, µM (highest dose often 28.7 µM), inactives show at the highest dose activity change, negative = inhibition, hits mostly inhibitors | 320,000 tested, 6.9% active | AID 504834, 2011; further: potency means the concentration at half of the fitted maximal effect; on the % scale 0 is the no-effect control and ±100 the full control effect
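Readout is luminescence from an integrated firefly luciferase in P. falciparum. Red cells, 2% hematocrit and 0.05% parasitemia final, were cultured with compound through two parasite generations (96 hours) at 37 C, 5% CO2.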
* marks the source's active call; other numbers are inactive results; i = inactive; ? = inconclusive; . = no result shown; + = active, no number. Only some compounds are listed: those with a hit (about 21% of all), similar ones and a draw of the others. Unless noted, the call rests on the fitted dose curve; in most records, active means well fitted curve in the direction sought with a large enough effect; inconclusive means small, poorly fitted or top-dose-only effect, or another doubt; inactive means no such curve, though single readings can be large; an effect the other way counts as inactive or inconclusive.

SMILES	Pf growth 48h	HCV inh	Shiga toxin inh	Cycloheximide cs	AMA1-RON2 inh	Pf growth 96h
COc1ccc2c(c1)C1(Nc3ccccc3-c3nc4ccccc4n31)C(=O)N2 (centres undefined)	0.41µM*	11%	-18	-3	-4%	.
CCN(CC(=O)NCCCN1CCOCC1)S(=O)(=O)c1ccc(F)cc1	20%	-6%	-5	-6	12%	13%
O=C(NCc1ccccc1Cl)c1ccc2c(c1)OCO2	28%	-7%	32*	18*	-9%	-3%
COCCNC(=O)C1(C)CCCN(CCS(=O)(=O)c2ccc(C)cc2)C1 (centres undefined)	.	.	.	.	-1%	.
Cn1ncc2c(Nc3cccc(Cl)c3)nc(Nc3cccc(Cl)c3)nc21	1.7µM*	?	-1	-2	-3%	2.9µM*
COc1cc(OC)nc(Nc2nc(CN)cs2)n1	.	.	.	.	38%	.
CCn1c(O)c(N=NC(=O)c2ccc(CSc3nncn3C)cc2)c2ccccc21	10µM*	?	-8	-1	-13%	12µM*
COc1cc(OC)cc(C(=O)NN(CCC#N)C2=NS(=O)(=O)c3ccccc32)c1	14%	-20%	-7	-2	-9%	8%
COc1ccc(C(CNC(=O)c2cccc(S(=O)(=O)N3CCCCC3)c2)N2CCCC2)cc1 (centres undefined)	?	?	.	.	4%	10µM*
O=C1N=C(N2CCN(c3ccccc3)CC2)S/C1=C/c1cccs1	-17%	0%	-3	1	-24%	13µM*
CC1CCC/C(=C\c2ccc(O)cc2)C1=O (centres undefined)	.	8%	.	.	1%	.
CCCS(=O)(=O)NC(=O)C1(C)CCN(C(=O)c2ccc(OC)cc2OC)C1 (centres undefined)	.	.	.	.	-3%	.
Cc1cccc(OCC(O)Cn2c(=N)n(Cc3ccccc3)c3ccccc32)c1 (centres undefined)	5.9µM*	?	-15	-4	-15%	5.2µM*
N#C/C(=C\c1ccc(-c2ccc(Br)cc2)o1)C(=O)NCCc1c[nH]c2ccccc12	-6%	22µM*	-6	0	-11%	-6%
CC(Nc1nc(-c2ccc(F)cc2)cs1)c1nc2cc(C(F)(F)F)ccc2n1CCOCCO (centres undefined)	.	1%	.	.	12%	.
CC(C)N1CCN(Cc2cc(F)ccc2-n2cccn2)CC1CCO (centres undefined)	0%	-4%	-13	-1	11%	?
COc1ccc(N2CCN(C3CCCN(Cc4ccc(F)cc4Cl)C3)CC2)cc1 (centres undefined)	?	?	-4	-1	12%	?
O=C(Nc1ccc2c(c1)OCO2)c1cc(-c2ccccc2Cl)on1	182%	-19%	89*	24*	-1%	?
O=C(/C=C/c1ccco1)NC(=S)Nc1ccccc1	9%	2%	.	42*	27%	261%
O=C(CCc1n[nH]c(=O)[nH]c1=O)Nc1cccc([N+](=O)[O-])c1	-6%	-1%	34	-2	3%	-2%
CCCOC1CCCN(C(=O)c2ccc3oc(C(C)C)nc3c2)C1 (centres undefined)	8%	13%	94*	38*	-6%	34%
COCCn1c(C)cc(C(=O)Cn2nc(C(=O)O)c3ccccc3c2=O)c1C	115%	-2%	20	17	-4%	22%
COCCN(C(=S)Nc1ccc(C(C)C)cc1)C(C)c1cccs1 (centres undefined)	?	?	21	13	8%	-10%
CCOC(=O)c1cn(Cc2ccc(Br)cc2)nn1	8%	-3%	-1	-2	1%	16%
O=C(N/N=C/c1cn(-c2cccs2)nc1-c1ccccc1)c1ccc(O)cc1	0%	?	+	45*	3%	-22%
COc1cccc(-c2cnc(C(O)c3ccc(Cl)cc3C)[nH]2)c1 (centres undefined)	.	.	.	.	-11%	.
